AMA1 RON2 block: disrupts binding of P. falciparum AMA1 to RON2; AlphaScreen AMA1-biotinylated RON2 peptide binding; Potency, µM (top dose mostly 58.2 µM), without a hit: at the top dose activity change, negative = inhibition, usual class: inhibitors; 360,000 tested, 0.2% active;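 note: 0% = vehicle wells and -100% = peptide control; nearly all actives have a fitted effect of over 45% in size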
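AMA1 (3D7) with his tag at 25 nM final met compounds first, then biotinylated RON2 peptide at 25 nM; detection used donor plus acceptor beads, 10 µg/mL apiece, read by AlphaScreen after 30 min at room temperature.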
Giardia FBPA inh: blocks Giardia fructose-bisphosphate aldolase activity; purified Giardia FBPA; Potency, µM (highest dose often 59.6 µM), without a hit: at the top dose activity, negative = inhibition, usual class: inhibitors; 290,000 tested, 0.71% active; AID 2451; note: nearly all actives have a fitted effect of over 55% in size
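Giardia FBPA (40 nM reagent) was preincubated 10 min at RT with compound (up to 57.5 uM final), then substrate plus GAPDH/TPI/NAD/arsenate coupling system with diaphorase/resazurin was added; resorufin fluorescence (525/598 nm) was read after 20 min.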
AmpC detergent: inhibitors of E. coli AmpC beta-lactamase with detergent; AmpC hydrolysis of nitrocefin, absorbance 480 nm, 0.01% Triton; P00811; Potency, µM (highest dose often 114 µM), without a hit: top-dose activity change, negative = inhibition, actives largely listed as inhibitors; 370,000 tested, 0.041% active;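 note: 0% = no-compound wells and -100% = no-enzyme wells; nearly all actives have a fitted effect of over 25% in size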
Target sequence (P00811 whole entry, looked up): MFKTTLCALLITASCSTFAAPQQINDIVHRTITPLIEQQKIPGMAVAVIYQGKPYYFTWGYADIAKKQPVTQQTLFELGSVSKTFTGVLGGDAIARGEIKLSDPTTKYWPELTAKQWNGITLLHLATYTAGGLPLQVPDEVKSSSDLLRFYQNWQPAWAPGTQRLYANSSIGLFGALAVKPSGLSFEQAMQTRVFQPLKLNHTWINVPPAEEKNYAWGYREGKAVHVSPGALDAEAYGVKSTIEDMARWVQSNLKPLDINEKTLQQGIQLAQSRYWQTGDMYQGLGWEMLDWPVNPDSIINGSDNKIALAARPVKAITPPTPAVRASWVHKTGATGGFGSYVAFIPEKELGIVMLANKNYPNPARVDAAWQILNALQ
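AmpC (5.3 nM in the dispensed reagent) in 20 mM phosphate pH 7.0 with 0.01% (detergent screen) or 0.0001% Triton X-100 was preincubated with compounds for 15 min at room temperature. Nitrocefin was then added from an 800 uM solution, and hydrolysis was followed at 480 nm.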
AmpC no deterg: inhibitors of E. coli AmpC beta-lactamase without detergent. P00811. AmpC nitrocefin hydrolysis, absorbance 480 nm, 0.0001% Triton. Potency, µM (highest dose often 57.1 µM), for inactives: at the highest dose activity change, negative = inhibition, usual class: inhibitors. 330,000 tested, 0.52% active. AID 485341;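 note: plate controls were no compound for no effect and no enzyme for full effect; nearly all actives have a fitted effect of over 20% in size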
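20 mM phosphate pH 7.0 + 0.01% (detergent screen) or 0.0001% Triton X-100; 5.3 nM AmpC reagent; cpd preinc 15 min RT; nitrocefin (800 uM stock) to start; A480 q20 s × 4 min; Activity was normalised to no-enzyme and no-compound control wells.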
LmPK inh: inhibitors of Leishmania mexicana pyruvate kinase | purified LmPK, Kinase-Glo ATP luminescence, 1 h | Potency, µM (highest dose often 57.5 µM), without a hit: top-dose activity change, negative = inhibition, hits mostly inhibitors | 290,000 tested, 0.37% active
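qHTS format; LmPK 0.1 nM; substrates PEP 0.5 mM and ADP 0.1 mM. One-hour room-temperature incubation, then coupled luciferase luminescence; 0.5 nM enzyme wells mark activation.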
Numbers without * were called inactive; ? = inconclusive; . = no result given; [ ] = dose if it differs, or a comment. In the library only some 1.3% were active in any assay of this set; here they are far more common. Calls come from the whole dose curve; as a rule, active = well fitted curve in the direction sought with a large enough effect; inconclusive = small, poorly fitted or top-dose-only effect, or another doubt; inactive = no such curve, though single readings can be large; an effect the other way counts as inactive or inconclusive. Unless noted, % is set by controls: 0 for no effect and ±100 for the full control effect; potency is the fitted concentration of half-maximal effect.

SMILES	AMA1 RON2 block	Giardia FBPA inh	AmpC detergent	AmpC no deterg	LmPK inh
Cc1cn([C@H]2C[C@H](O)[C@@H](CNCc3cc(Br)ccc3OCc3ccccc3)O2)c(=O)[nH]c1=O	7%	.	.	.	.
O=C(NCc1ccccc1)C(CCc1ccccc1)n1c(=O)c(-c2ccccc2)nc2ccccc21 (configuration not stated)	66%	.	.	.	.
COc1cccc(C2CC(=O)N3CN(C4CCCCC4)CSC3=C2C#N)c1 (configuration not stated)	.	.	1%	.	.
Cc1nc(CSc2nsc(/C=C/N(C)C)c2C#N)cs1	-11%	?	0%	20µM*	5%
CCCCNC(=O)C1(C)CCN1C(=O)c1cncc(Br)c1 (configuration not stated)	13%	.	.	.	.
Cc1cc(C)c2c(=O)n(CC(=O)Nc3cccc(F)c3)sc2n1	-6%	-21%	79µM*	?	-15%
Cc1cccc(C)c1NC(=O)C1(C)CN(S(C)(=O)=O)CC(=O)N1CC(F)(F)F (configuration not stated)	5%	.	.	.	.
C/C(Cn1nnc([N+](=O)[O-])n1)=N\NC(=O)c1ccc(O)cc1O	-10%[2.32 µM]	?	-10%	-22%	3%
CCN(CC)C(=O)c1ccc2c(c1)C1C=CCC1C(C(=O)O)N2 (configuration not stated)	13µM*	?	-5%	-18%	-28%
CC(C)(C)OC(=O)N1CCCC1C(=O)NC1COC2CC(n3cc(F)c(=O)[nH]c3=O)OC12 (configuration not stated)	.	4%	.	.	.
CC1(C)S[C@@H]2[C@H](NC(=O)COc3ccccc3)C(=O)N2C1C(=O)OCc1cc2ccccc2n1S(=O)(=O)c1ccccc1 (some centres not stated)	.	4%	?	8.9µM*	-3%
COc1cc(OC)cc(C(=O)Nc2ccc(-c3nc4ccccc4o3)cc2)c1	-9%	-1%	-5%	50%	1%
O=C(/C=C/c1cccc([N+](=O)[O-])c1)Nc1cccc(NC(=O)c2ccco2)c1	-29%	-8%	?	3.2µM*	3%
COc1ccc(NC(=O)Cc2c[nH]c3ccccc23)cc1S(=O)(=O)N1CCCCC1	-12%	-7%	-4%	14µM*	-3%
Cc1ccc(S(=O)(=O)Nc2ccc(-c3ccc(N4CCCCCC4)nn3)cc2)cc1C	.	.	2%	.	.
Cc1ccc(NC(=S)Nc2nc(CC(=O)Nc3ccccc3)cs2)cc1	65%	-16%	-2%	14µM*	1%
COc1ccc(CSc2nc3ncccc3[nH]2)cc1	.	.	-1%	.	.
Cc1ccc([C@H]2C[C@@H](O)[C@H](n3cc(-c4ccc(F)cc4)nn3)CN2C(=O)C2CCCCC2)cc1	-8%	.	.	.	.
COc1cccc(CCNC(=O)c2c(O)nc3ccccn3c2=O)c1	.	.	-6%	.	.
COc1ccc(C(=O)N[C@H](C(=O)Nc2cccc(S(=O)(=O)N3CCOCC3)c2)C(C)C)cc1	6%	.	.	.	.
Cc1cc(C)c2c(=O)n(CC(=O)NCCCN3CCOCC3)sc2n1	18%	-19%	45µM*	14µM*	-16%
Cc1cc(C)n2c(Nc3ccc4c(c3)OCCO4)c(-c3ccccn3)nc2n1	8.9µM*	.	.	.	.
c1ccc(-c2ccccc2OCCOCCN2CCc3ccccc3C2)cc1	-9%	-2%	4%	147%	6%
Cc1ccc2c(c1C)NC(C(=O)O)C1CC=CC21 (configuration not stated)	12µM*	-26%	?	-47%	-7%
S=c1[nH]nc(CCc2ccccc2)n1-c1ccccc1	33%	7%	-7%	-15%	3.5µM*
CN(C)c1ccc(C=c2c3cc([N+](=O)[O-])ccc3n3c2cc(-c2ccccc2)[n+]3C)cc1	8.9µM*	.	.	.	.
O=S(=O)(Nc1cc(O)cc2cccnc12)c1ccc(Cl)s1	.	3.2µM*	.	.	.
COc1ccc(NC(=O)C(=O)NCCC2CCCCN2S(=O)(=O)c2ccc(F)cc2)cc1 (configuration not stated)	60%	.	-20%	-3%	.
CCOc1ccc2c(c1)c(=O)c(C(=O)c1ccc3c(c1)OCO3)cn2Cc1cccc(F)c1	.	.	9%	.	.
Cc1cc(O)c(C(=O)/C=C/c2ccc(C(C)C)cc2)c(=O)o1	78%	14%	-5%	13µM*	-4%

Screening data (PubChem)
